# Molecular target: T1, Calcium/calmodulin-dependent protein kinase type IV (Homo sapiens) (UniProt Q16566)
# T1 sequence (whole entry): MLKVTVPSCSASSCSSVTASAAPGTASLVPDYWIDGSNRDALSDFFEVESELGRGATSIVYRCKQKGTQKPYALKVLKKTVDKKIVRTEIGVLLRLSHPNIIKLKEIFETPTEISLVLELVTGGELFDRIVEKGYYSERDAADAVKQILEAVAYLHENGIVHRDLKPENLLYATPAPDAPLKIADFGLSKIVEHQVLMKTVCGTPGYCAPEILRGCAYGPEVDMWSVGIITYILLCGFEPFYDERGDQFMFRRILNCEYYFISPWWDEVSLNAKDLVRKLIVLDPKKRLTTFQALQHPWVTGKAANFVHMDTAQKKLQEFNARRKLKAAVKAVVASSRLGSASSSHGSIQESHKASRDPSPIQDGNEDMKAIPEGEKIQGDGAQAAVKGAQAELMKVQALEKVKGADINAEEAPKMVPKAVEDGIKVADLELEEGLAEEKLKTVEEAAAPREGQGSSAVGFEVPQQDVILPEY
# Settings: at 10 µM
row,SMILES,residual activity
1,O=C1NC(=O)c2c1c1c3ccccc3[nH]c1c1[nH]c3cc(Br)ccc3c21,99%
2,NC(=O)c1ccc2[nH]c(-c3ccc(Oc4ccc(Cl)cc4)cc3)nc2c1,108%
3,Cc1cncc2cccc(S(=O)(=O)N3CCCN(C(=O)CN)C[C@H]3C)c12,22%
4,CCN(CC)CCCCN1c2ccccc2Oc2ccc(Cl)cc21,118%
5,COc1ccc(CNc2nc(N(CCO)CCO)nc3c2ncn3C(C)C)cc1,78%
6,Cc1ccc(S(=O)(=O)/C=C/C#N)cc1,86%
7,CO[C@H]1C[C@@H]2CC[C@@H](C)[C@@](O)(O2)C(=O)C(=O)N2CCCC[C@H]2C(=O)O[C@H]([C@H](C)C[C@@H]2CC[C@@H](O)[C@H](OC)C2)CC(=O)[C@H](C)/C=C(\C)[C@@H](O)[C@@H](OC)C(=O)[C@H](C)C[C@H](C)/C=C/C=C/C=C/1C,119%
8,CO[C@H]1[C@@H](OC)C[C@H](C)[C@@H](OC)C2=CC(=O)C=C(NC(=O)/C(C)=C/C=C/[C@H](OC)[C@@H](OC(N)=O)/C(C)=C/[C@@H]1C)C2=O,81%
9,CC[n+]1c(/C=C/N(C)c2ccccc2)n(-c2ccccc2)c2ccc(-c3nc4ccccc4s3)cc21,95%
10,Cc1ccc(NC2=CC(=O)c3sc(C)nc3C2=O)cc1,96%
11,Oc1ccc(-c2nc(-c3ccc(F)cc3)c(-c3ccncc3)[nH]2)cc1,99%
12,Nc1n[nH]c2nnc(-c3c(-c4ccccc4)nn4ccccc34)cc12,64%
13,CCOc1cc2ncnc(Nc3cccc(Br)c3)c2cc1OCC,93%
14,N#Cc1cnc2cnc(NCc3cccnc3)cc2c1Nc1ccc(F)c(Cl)c1,102%
15,CNc1cc2c(Nc3cccc(Br)c3)ncnc2cn1,56%
16,Ic1cccc(CSc2nnc(-c3ccncc3)o2)c1,100%
17,O=C1NC(=O)/C(=C/c2ccc3c(c2)OC(F)(F)O3)S1,72%

row,SMILES,residual activity
1,CC(=O)c1ccc(N2CCOCC2)cc1O,98%
2,CO[C@@H]1[C@H](N(C)C(=O)c2ccccc2)C[C@H]2O[C@]1(C)n1c3ccccc3c3c4c(c5c6ccccc6n2c5c31)C(=O)NC4,50%
3,CC(C)n1cnc2c(NCc3ccccc3)nc(NCCCO)nc21,90%
4,COc1cc2ncnc(Nc3ccc(Oc4ccccc4)cc3)c2cc1OC,104%
5,O=C(Nc1cccc(Nc2cc(Nc3cccc(C(F)(F)F)c3)ncn2)c1)C1CC1,94%
6,COc1ccc(OC)c2c(=S)c3ccccc3[nH]c12,84%
7,Cn1nc2c3c(cccc31)C(=O)c1ccccc1-2,62%
8,Nc1ccc2ncnc(NCCc3ccc(Oc4ccccc4)cc3)c2c1,106%
9,CN(C)c1ccc(/C=C2\C(=O)Nc3ccccc32)cc1,89%
10,O=C1Nc2cc(Br)ccc2/C1=C1/Nc2ccccc2/C1=N\O,73%
11,N#C/C(=C(\N)Sc1ccc(N)cc1)c1ccccc1C(F)(F)F,83%
12,COc1cc2ncnc(Nc3ccc(O)c(Br)c3)c2cc1OC,67%
13,O=C1NC(=O)/C(=C\c2ccc3nccnc3c2)S1,84%
14,Cc1nc2cc3nc(-c4cccs4)cnc3cc2n1C,101%
15,COc1cc2ncnc(N3CCN(C(=O)Nc4ccc(Oc5ccccc5)cc4)CC3)c2cc1OC,97%
16,COc1cccc(-c2cc(=O)c3ccccc3o2)c1N,108%

# Reference: ChEMBL document CHEMBL2218924, “A broad activity screen in support of a chemogenomic map for kinase signalling research and drug discovery” (Biochem J, 2013)
